Assay results published in PubChem BioAssay (NCI).
About 83,000 compounds went through this panel and 20% of them were active in at least one assay; those are over-represented in the sample as a whole.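 48-hour exposure, single concentration, 96-well plates; percent growth endpoint where 0 means no net growth. Active: below 10.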 Unmarked numbers belong to inactive results. The source made the active and inactive calls.

Columns and labels:
Assay in all cases: NCI-60 one-dose screen, 48 h (100 = growth as untreated, 0 = no growth, -100 = all killed)
Conditions in all cases: 10 µM unless noted
DU-145 prostate = test system: DU-145 prostate
K-562 leukemia = test system: K-562 leukemia
MALME-3M melanoma = test system: MALME-3M melanoma
MDA-MB-231 breast = test system: MDA-MB-231 breast
SF-268 CNS = test system: SF-268 CNS
SF-295 CNS = test system: SF-295 CNS
SF-539 CNS = test system: SF-539 CNS
UACC-257 melanoma = test system: UACC-257 melanoma
HCT-15 colon = test system: HCT-15 colon
HT29 colon = test system: HT29 colon
SNB-75 CNS = test system: SNB-75 CNS
SNB-19 CNS = test system: SNB-19 CNS
U251 CNS = test system: U251 CNS
PC-3 prostate = test system: PC-3 prostate
SK-MEL-5 melanoma = test system: SK-MEL-5 melanoma
UACC-62 melanoma = test system: UACC-62 melanoma
SK-MEL-28 melanoma = test system: SK-MEL-28 melanoma
LOX IMVI melanoma = test system: LOX IMVI melanoma

SMILES	growth (DU-145 prostate)	growth (K-562 leukemia)	growth (MALME-3M melanoma)	growth (MDA-MB-231 breast)	growth (SF-268 CNS)	growth (SF-295 CNS)	growth (SF-539 CNS)	growth (UACC-257 melanoma)	growth (HCT-15 colon)	growth (HT29 colon)	growth (SNB-75 CNS)	growth (SNB-19 CNS)	growth (U251 CNS)	growth (PC-3 prostate)	growth (SK-MEL-5 melanoma)	growth (UACC-62 melanoma)	growth (SK-MEL-28 melanoma)	growth (LOX IMVI melanoma)
CCn1c(SCC(=O)Nc2cccc(C(=O)/C=C/c3ccc(C)cc3)c2)nc2ccccc2c1=O	77.2%	55.4%	103%	92.1%	87.2%	104%	86.5%	105%	49.2%	65.8%	93.3%	81.2%	80.1%	60.7%	90%	70.1%	95.8%	–
COc1ccccc1NCc1cccn1Cc1ccc(F)cc1	90%	111%	101%	89.4%	92.5%	104%	98.6%	102%	98.3%	102%	104%	96%	98.8%	97.3%	97.4%	89.8%	97.4%	97%
C=CCn1c(SCC(=O)Nc2ccc(C(=O)/C=C/c3cc(OC)c(OC)c(OC)c3)cc2)nnc1-c1c[nH]c2ccccc12	13.2%	3.04% (active)	68.6%	23%	33.1%	68.1%	-16.2% (active)	73%	-20.3% (active)	-57.2% (active)	91.2%	21.7%	8.96% (active)	40.6%	25.2%	36.7%	41.7%	-65.1% (active)
Cc1ccc2c(c1)C13C(=C2Br)CCCN1C(=O)c1ccccc13 (stereo unspecified)	102%	46.3%	85.3%	93.7%	90.6%	94.2%	98.4%	93.3%	73%	98.9%	89.9%	89.2%	97.5%	67.9%	88%	67.4%	92.5%	103%
Oc1cccc2ccc(-c3nnc(SCc4ccc(O)c5ncccc45)o3)nc12	22.1%	14.6%	-3.31% (active)	26.6%	23.4%	3.94% (active)	14.5%	0.0475% (active)	8.78% (active)	56.8%	34.3%	12.9%	13.3%	9.67% (active)	-63.7% (active)	9.35% (active)	35.2%	8.81% (active)
COc1ccc(NC(=O)Nc2ccc3c(ccn3C(=O)c3cccc(F)c3)c2)cc1	84.5%	86.1%	34.2%	78.6%	85.3%	90.4%	52%	84.2%	71.6%	64%	44%	80.8%	54.4%	77.4%	76.6%	65.9%	87.2%	57%
CCn1c(SCC(=O)Nc2cccc(C(=O)/C=C/c3ccccc3Cl)c2)nc2ccccc2c1=O	77.8%	53%	103%	87.1%	88%	91.4%	90.4%	110%	55.2%	67.1%	89.5%	82.3%	73.4%	75.4%	93.5%	79.9%	98.3%	–
O=C(O)c1ccc(-n2cc(CNc3cc(F)c(F)c(F)c3)c(-c3cccc(F)c3)n2)cc1	101%	84.3%	67.2%	94.4%	106%	37.1%	97.1%	95.1%	46.8%	106%	106%	97.4%	–	79.1%	67.4%	58.2%	83.2%	104%
COc1ccc([C@H]2c3[nH]c4ccccc4c3C[C@H]3C(=O)N(C4CCN(Cc5c(Cl)cccc5Cl)CC4)CC(=O)N23)c(OC)c1	110%	92.7%	90.6%	93%	85.6%	106%	101%	116%	92.4%	103%	99.3%	95.5%	95.8%	72.7%	95.7%	84.1%	101%	98.6%
Cc1ccc(-c2nnc(SCc3ccc(O)c4ncccc34)o2)cc1	28.7%	11.3%	1.77% (active)	41.7%	21.2%	5.77% (active)	14.9%	9.75% (active)	10.8%	79%	0.0889% (active)	11.1%	7.11% (active)	12.2%	2.42% (active)	2.61% (active)	22.8%	4.71% (active)
O=C(NNc1nc2cc(F)c(F)cc2n2cccc12)c1cnccn1	32.7%	15.5%	49.7%	44%	32.5%	11.1%	19.9%	17.5%	13.9%	36.8%	54.7%	31.5%	26.4%	29.4%	29.3%	22.2%	36%	11.4%
CC(=O)N1C(=S)NC(=O)C1CC(C)C (stereo unspecified)	110%	106%	102%	103%	102%	102%	102%	104%	99.7%	115%	103%	102%	101%	106%	106%	93.7%	101%	95.5%
COc1c(N2CC3CCCNC3C2)c(F)cc2c(=O)c(C(=O)N/N=C/c3ccc(N(C)C)cc3)cn(C3CC3)c12 (stereo unspecified)	73.6%	-10% (active)	92.9%	69.1%	85.5%	95%	-8.68% (active)	106%	16.4%	-12% (active)	100%	78.3%	49%	60.4%	83.9%	100%	97.8%	-22.6% (active)
CS(=O)(=O)Nc1cc(-c2ccc3ncc(C#N)c(N[C@H](CO)c4ccccc4)c3c2)cnc1Cl	62.4%	41.4%	29.8%	43%	28.4%	57%	43.7%	59.7%	36.7%	74.3%	36%	41.7%	36.1%	32.7%	-77.3% (active)	13.7%	35.2%	26.9%
CCN(CC)c1ccc2c(c1)Oc1nc(N)c(C#N)c(N)c1C2Sc1ccc(C)cc1 (stereo unspecified)	-95.5% (active)	0.301% (active)	-92.9% (active)	-87.3% (active)	-52.7% (active)	-93.3% (active)	-97.8% (active)	-74.2% (active)	-83.8% (active)	-23.5% (active)	-82.3% (active)	-97.4% (active)	–	-88.5% (active)	-96.4% (active)	-88.5% (active)	-94.5% (active)	-92.2% (active)
CNC(=O)c1c(NC(=O)c2ccccc2C(F)(F)F)sc2c1CCC(=O)C2	99.9%	12.9%	54%	26.5%	33.2%	82.2%	14.5%	72.4%	9.11% (active)	26.5%	93.1%	41.1%	24.8%	14.8%	-17.1% (active)	16.6%	45.4%	22%
COc1cc(/C=C2\C(=O)Nc3cc(Cl)ccc32)ccc1OCc1ccc(F)cc1	104%	97.7%	92.7%	92.1%	101%	97.1%	95%	109%	89%	105%	104%	104%	111%	87%	99%	88.8%	105%	–
